# From PubChem BioAssay AID623989 (Broad Institute, 2012)
# Measured potencies and affinities stand elsewhere. Results filed as inconclusive are left out. The source made the active and inactive calls.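 The calls were made as follows: active = curve fit gives half-maximal inhibition potency at or below twice the top tested dose in every run; inconclusive = runs disagree, flat partial inhibition, or poor curve fit; inactive = inactive in every run, flat, reversed or weak.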
# Molecular target: Glycogen synthase kinase-3 beta (Homo sapiens) (UniProt P49841)
# Test: inhibition of human GSK3B activity – biochemical, microfluidics, dry powder samples, set 2, dose response (AID 623989)
# Chain of Glycogen synthase kinase-3 beta (Homo sapiens) (P49841 whole entry, looked up): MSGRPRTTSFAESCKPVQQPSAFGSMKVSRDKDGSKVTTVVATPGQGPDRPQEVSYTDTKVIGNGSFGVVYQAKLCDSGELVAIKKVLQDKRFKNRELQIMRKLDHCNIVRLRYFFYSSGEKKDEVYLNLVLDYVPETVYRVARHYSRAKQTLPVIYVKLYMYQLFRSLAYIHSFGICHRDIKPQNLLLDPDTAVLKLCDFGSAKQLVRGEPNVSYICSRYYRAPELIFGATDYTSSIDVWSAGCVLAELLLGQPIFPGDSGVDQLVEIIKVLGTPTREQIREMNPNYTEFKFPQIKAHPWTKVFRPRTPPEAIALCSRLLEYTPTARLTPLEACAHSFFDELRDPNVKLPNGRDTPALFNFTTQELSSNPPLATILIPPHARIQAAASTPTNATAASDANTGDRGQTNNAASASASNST
structure (smiles),measurement,value
COc1cc(C(=O)N2CCN(c3ccccn3)CC2)cc(OC)c1OC,outcome,inactive
